Measured values published in PubChem BioAssay (NCI).
The panel holds about 83,000 compounds, 20% with a hit somewhere; the sample as a whole holds those more often.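 Compound tested at a single concentration for 48 hours in 96-well plates; a percent growth value below 10 was scored as active.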 Values without a mark were called inactive. Active and inactive are the calls of the source.

Tested on: MDA-MB-468 breast
Experiment: NCI-60 one-dose screen, 48 h (100 = growth as untreated, 0 = no growth, -100 = all killed)
Conditions: 10 µM unless noted

Row | Structure (SMILES) | growth
1 | Cc1cc(C=O)c(C)c2c1[nH]c1ccccc12 | 68.1%
2 | Oc1ccc2ccccc2c1CN1CCOCC1 | 123%
3 | COc1cc2nc3c(=O)n(CCN(C)C)cnn3c(=O)c2cc1OC | 104%
4 | CCc1ccc(NC(=O)N[C@@H](Cc2cc(F)cc(F)c2)C(=O)N[C@@H]2C(=O)N3C[C@H](O)C[C@H]3C(=O)N3CCOC[C@H]3C(=O)N[C@@H](C)C(=O)N3C[C@H](C)C[C@H]3C(=O)O[C@H]2C)cc1 | 14.8%
5 | COc1ccc(COc2ccc(/C=C3\C(=O)Nc4ccccc43)cc2OC)cc1 | 100%
6 | Cn1cnc([N+](=O)[O-])c1S(=O)(=O)Oc1ccccc1 | 77.4%
7 | C=C1C(=O)O[C@H]2[C@H]1CC/C(CNC(=O)/C1=C/CC[C@@]3(C)O[C@H]3[C@H]3OC(=O)C(=C)[C@@H]3CC1)=C\CC[C@@]1(C)O[C@@H]21 | 42.9%
8 | Cc1ccc(C(=O)Nc2nc3c(s2)CN(Cc2ccccc2)CC3)cn1 | 67.1%
9 | C#Cc1cccc(Nc2nc3ccc([N+](=O)[O-])cc3nc2Nc2cccc(C#C)c2)c1 | -45.9% (active)
10 | Nc1c(C(=O)c2ccc(Cl)s2)sc2nc3c(cc12)CCCC3 | 69.1%
11 | Cc1nc2nc(C(F)(F)F)[nH]c2nc1C | 102%
12 | CC(C)n1nc(C#Cc2cccc3cc(-c4cccc(C(F)(F)F)c4)ncc23)c2c(N)ncnc21 | 98.3%
13 | COc1ccc(/C=C2\SC(=O)N(Cc3cc(=O)oc4ccc(OC)cc34)C2=O)cc1 | 46.6%
14 | C#CCNC(=O)c1cccc2c1cc(C)n2-c1nc2c(c(NCc3ccccc3)n1)CCCC2 | -50.9% (active)
15 | CSc1nc(N)nc2c1ncn2C | 108%
16 | COc1ccc(-c2cc(-c3ccccc3)nc(SCCCC(=O)NO)n2)cc1OC | -2.2% (active)
17 | COc1ccc(NC(=O)c2sc3nc(C)c(C(=O)c4ccc(OC)cc4)cc3c2N)cc1 | 13.2%
18 | CN(C)CCNC(=O)c1cccc(-c2cnc3ccc(-c4ccc5c(c4)OCO5)nn23)c1 | 66.9%
19 | COc1cc(/C=C2\CCCC3=C2NC(N)=NC3c2cc(OC)c(OC)c(OC)c2)cc(OC)c1OC (centres undefined) | -70.9% (active)
20 | CCCCOc1ncnc2nc[nH]c12 | 98.5%

Row | Structure (SMILES) | growth
21 | NC1CCN(c2nc(Nc3cccc(C(F)(F)F)c3)c3c(=O)[nH]ccc3n2)CC1 | -77.2% (active)
22 | O=C1OCC2=C1C(c1ccc(Cl)c(Cl)c1)c1cc3c(cc1N2CCO)CCC3 (centres undefined) | 22.9%
23 | N#Cc1c(-c2ccco2)nc2c(c(-c3ccccc3)nn2-c2ccccc2)c1-c1ccc(O)cc1 | 92.4%
24 | O=C(c1ccc(Cl)cc1)C1C(c2ccccc2)C1[N+](=O)[O-] (centres undefined) | 111%
25 | CCc1nc2cc(/C=C/C(=O)NO)ccc2c(=O)n1CCc1ccc(F)cc1 | -11.6% (active)
26 | COc1ccc(C2=NN(C(C)=O)C(c3ccc(Oc4ccnc5cc(Cl)ccc45)c(OC)c3)C2)cc1 (centres undefined) | 54%
27 | O=C(N=Nc1c(Cl)c(O)c2ccccc2c1O)C(=O)Nc1cccc(C(F)(F)F)c1 | 80.8%
28 | CCCSc1ccc2nc(NC(=O)OC)[nH]c2c1 | -7.05% (active)
29 | Cc1cc2nc(-c3ccccc3)c(-c3ccccc3)nc2cc1C | 106%
30 | COc1ccc2[nH]cc(/C=N/Nc3ccnc4cc(Cl)ccc34)c2c1 | -80.8% (active)
31 | NS(=O)(=O)c1ccc(-n2nc(C(=O)N/N=C\c3ccc(F)cc3)cc2-c2ccc(Br)cc2)cc1 | 73.9%
32 | CC(C)(C)n1cc(-c2ccnc(NCCCNS(=O)(=O)c3ccccc3)c2)c(-c2cccc(O)c2)n1 | 9.54% (active)
33 | Cn1cc(C(=O)c2nc(-c3c[nH]c4ccc(Br)cc34)no2)c2cc(Br)ccc21 | 66.1%
34 | CCCCCCCCCCCC(=O)NCCC[N+](C)(C)CC(=O)[O-] | 86.9%
35 | COc1ccc(C(=O)N=Nc2c(O)n(C)c3ccccc23)cc1 | 95.2%
36 | COC1=C(C)C(=O)c2c(c(CCCl)c3n2CCC3O)C1=O (centres undefined) | 91.5%
37 | OCC(O)c1nc2ccc3[nH]ncc3c2c2c1CCCC2 (centres undefined) | -28.1% (active)
38 | COc1ccc2nc(Cl)c(/C=C3\CC(c4ccccc4)=NN(c4ccccc4)C3=O)cc2c1 | 74.9%
39 | Fc1ccc(-c2nc(-c3nc4ncccc4[nH]3)cc3c2[nH]c2ccccc23)cc1F | 49.5%
